Source: PubChem BioAssay (National Center for Advancing Translational Sciences (NCATS))
Shown are actives, neighbours in structure and some others; about 21% of the full set was active somewhere.
Cycloheximide cs: counter-screen hit for Shiga toxin inhibitors, cycloheximide. cell reporter, cycloheximide protein synthesis inhibition counterscreen. max response, %. actives 12% (n = 300,000). AID 2314; in the data active means max response mostly above about 13%, no sharp cut-off; inactive means mostly below about 14%; further: read at 38.3 µM for the half of the compounds with a filed dose; 0% is about no effect
Pf growth 48h: P. falciparum growth inhibition at 48 hours (one generation). P. falciparum luciferase growth in erythrocytes, 48 h. Potency, µM (series often up to 28.7 µM), without a hit: at the top dose activity change, negative = inhibition, most hits filed as inhibitors. actives 5.9% (n = 310,000); further: potency means the concentration at half of the fitted maximal effect; on the % scale 0 is the no-effect control and ±100 the full control effect
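Growth was read as firefly luciferase luminescence after a 48 h, 37 C, 5% CO2 exposure of compounds to reporter-bearing P. falciparum cultures (0.1% parasitemia, 2% hematocrit final) in Albumax-supplemented RPMI 1640.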
Shiga toxin inh: Shiga toxin inhibition | AID 2315 | Vero cells, Shiga toxin protein synthesis inhibition reporter | inhibition, % at 38.7 µM | actives 9.2% (n = 290,000); in the data active means inhibition mostly above about 28%, no sharp cut-off; inactive means mostly below about 43%; further: 0% is about no effect
NS1 function inh: blocks influenza NS1 protein function | actives 0.4% (n = 270,000) | AID 2326 | Potency, µM (series often up to 46.1 µM), inactives show at the top dose activity, positive = more growth; calls by dose curve; further: potency means the concentration at half of the fitted maximal effect; actives are rising curves; nearly all actives have a fitted effect of over 50% in size
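S. cerevisiae expressing influenza A NS1, grown in glucose, washed, then diluted 1:100 into pH 6.0 -URA galactose medium with 23 nl compound. Growth recovery read as OD600; NS1-free strain serves as control.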
Pf growth 96h: P. falciparum growth inhibition at 96 hour, primary screen for plastid delayed-death inhibitors | actives 6.9% (n = 320,000) | P. falciparum luciferase reporter growth, 96 h | Potency, µM (top dose mostly 28.7 µM), for the others: top-dose activity change, negative = inhibition, most hits filed as inhibitors; further: potency means the concentration at half of the fitted maximal effect; on the % scale 0 is the no-effect control and ±100 the full control effect
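P. falciparum expressing integrated firefly luciferase, in erythrocytes at 2% hematocrit, 0.05% parasitemia, incubated with compounds 96 h at 37 C, 5% CO2. Growth inhibition read as loss of luminescence; two-generation exposure targets delayed-death apicoplast inhibitors.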
Numbers without * were called inactive; ? = inconclusive; · = no result shown; [ ] = dose if it differs, or a comment. Unless noted, the call rests on the fitted dose curve; in most records, active means well fitted inhibition curve with a large enough effect; inconclusive means small, poorly fitted or top-dose-only effect, or another doubt; inactive means no such curve, though single readings can be large or run the other way.

SMILES	Cycloheximide cs	Pf growth 48h	Shiga toxin inh	NS1 function inh	Pf growth 96h
CC(NCc1ccc(N(C)C)cc1)C1CC2CCC1C2 (centres undefined)	-1.1	·	-7.3	-3.2%	?
CCOC(=O)CNC(=O)c1c(C)nn(-c2ccccc2)c1Cl	6.1	13.8%	18.0	-23.3%	4.2%
O=C1CCC([N+](=O)[O-])C(c2cc3c(cc2Cl)OCO3)N1 (centres undefined)	-2.9	-0.3%	2.7	3.8%	15.7%
Cc1ccc(C2C(C#N)=C(N)N(c3cccnc3)C3=C2C(=O)CCC3)s1 (centres undefined)	11.4	5.0%	51.0*	7.0%	5.6%
CCOc1ccccc1CNc1nc2ccccc2n1C	6.9	-29.4%	10.0	0.8%	3.0%
O=C(COc1ccc(Cl)cc1)NC1CCSC1=O (centres undefined)	19.2*	22.8%	53.4*	0.4%	12.6%
CC(C)C(NC(=O)c1ccccc1)C(=O)OCc1cc([N+](=O)[O-])cc2c1OCOC2 (centres undefined)	0.3	-8.2%	17.7	-17.4%	-17.5%
O=C(CCC1CCCN(C(=O)C2(c3ccccc3)CC2)C1)N1CCN(c2ccccn2)CC1 (centres undefined)	20.1*	27.4%	42.2	1.2%	?
CC(=Nc1ccccc1C(F)(F)F)c1ccncc1	-3.1	0.0%	-1.2	8.3%	23.9%
CCOC(=O)C1(Cc2ccccc2C(F)(F)F)CCN(CCCn2cccn2)CC1	-3.3	?	-18.3	2.0%	?
CCS(=O)(=O)N1Cc2ccccc2CC1C(=O)Nc1ccc(F)c(F)c1F (centres undefined)	24.5*	1.0%	44.4	11.1%	17.8%
Cc1ccc2c(Cl)cc(Cl)c(OCC(=O)NC(=O)NCc3ccco3)c2n1	-3.3	2.33µM*	10.0	-5.8%	?
COc1ccc(NC(=S)Nc2ccc3nc(C)c(C)nc3c2)cc1	2.7	-1.7%	-7.0	10.9%	?
COc1cccc(C(=O)NC(c2ccccc2)C2CCCC2)c1 (centres undefined)	-3.7	?	-6.8	-1.0%	?
Cc1ccc(OCC(=O)Nc2ccc3c(c2)OCCO3)cc1C	31.5*	236.9%	178.5*	·	?
Cc1cccc(N2CCN(C(=O)c3ccoc3C)CC2)c1C	-10.1	-2.7%	31.7	-4.3%	43.4%
CCOc1ccc2oc(C(=O)NCc3nc4ccccc4[nH]3)c(C)c2c1	-1.3	31.7%	-13.4	12.1%	?
Nc1c(C(=O)O)sc2nc3c(cc12)CCCC3	-1.2	31.3%	3.8	7.9%	29.5%
O=S(=O)(Nc1ccccc1OC(F)F)c1ccc(S(=O)(=O)N2CCCC2)cc1	·	-15.8%	·	·	-28.5%
COc1cc(C2SCC(=O)N2c2nnc(C34CC5CC(CC(C5)C3)C4)s2)cc(OC)c1OC (centres undefined)	-1.3	14.7µM*	-10.8	0.3%	0.0%
O=C(COc1ccc(F)cc1Cl)Nc1cccc(S(=O)(=O)N2CCCCCC2)c1	·	?	·	·	13.1µM*
Cc1cccc(N2CCN(CC(=O)N(C3CCCC3)C3CCS(=O)(=O)C3)CC2)c1C (centres undefined)	·	10.4µM*	·	·	?
COc1cccc(-c2cc(C(=O)N3CCN(S(=O)(=O)c4ccc(Br)cc4)CC3)[nH]n2)c1	0.7	-16.9%	24.6	-13.7%	13.1µM*
Cc1ccc(S(=O)(=O)N2CC(O)CC2C(=O)O)cc1 (centres undefined)	-2.4	2.6%	-5.7	9.5%	26.4%
CC(=O)Cc1nsc(Nc2ccc3c(c2)OCCO3)n1	82.2*	-14.8%	96.3*	?	?
SMILES	Cycloheximide cs	Pf growth 48h	Shiga toxin inh	NS1 function inh	Pf growth 96h
Cc1nc2ccc(NC(=O)c3cccs3)cc2s1	45.2*	-18.2%	98.1*	-146.8%	-10.5%
c1ccc2c(C3=NNC(=NC4CCCCC4)SC3)c[nH]c2c1	35.7*	?	26.3	?	14.7µM*
CN(CC1CCN(CCc2cccc(C(F)(F)F)c2)CC1)C(=O)c1ccccc1	-3.3	4.7%	-6.5	9.7%	?
CC(C)(C)c1ccc(OCCOCCn2cnc3ccccc3c2=O)cc1	35.5*	-17.5%	55.3	-7.6%	41.2%
COC(=O)COc1ccc2cc(-c3ccccc3)c(=O)oc2c1	-3.0	?	-2.8	-23.8%	42.8%
Cc1cc(N2CCOCC2)nc2ccc(NC(=S)N3CCCCC3C)cc12 (centres undefined)	31.0*	?	19.4	·	?
CNC(=S)N=Nc1c(O)[nH]c2ccc(C(C)C)cc12	-2.9	?	-2.8	6.6%	6.57µM*
Cc1cc2c(=O)oc(-c3ccccc3Br)nc2s1	-0.7	35.0%	3.2	-45.5%	56.3%
COc1ccc(NC(=O)C2CCC(CNS(=O)(=O)c3cccs3)CC2)cc1OC (centres undefined)	6.2	?	-3.4	·	-19.7%
COCCCc1cc(F)c(S(=O)(=O)N2CCN(S(=O)(=O)c3ccc4c(c3)OCCO4)CC2)cc1F	-0.8	·	-1.6	·	·
Cc1ccc(CNc2ncnc3c2cnn3-c2ccccc2)cc1	1.2	13.0%	-4.9	16.0%	-19.7%
CC1(C)C(=O)C=C[C@]2(C)[C@H]3CC[C@@]4(C)[C@H](c5ccoc5)OC(=O)[C@H]5O[C@]54[C@]3(C)[C@H](O)C[C@@H]12	20.7*	11.7µM*	45.8	-33.9%	8.28µM*
CCc1nccn1S(=O)(=O)c1cc(OC)c(Cl)cc1OC	-3.8	-6.6%	-11.9	-6.3%	?
CCc1ccccc1NC(=S)N(CCCN1CCOCC1)Cc1ccccn1	8.1	8.2%	-3.6	5.5%	-1.3%
O=S(=O)(NC1c2cccc3cccc(c23)C1N1CCN(CCO)CC1)c1ccccc1 (centres undefined)	-5.5	14.7µM*	-13.5	0.3%	-24.0%
C=CCNc1ncnc2c1[nH]c1ccc(Cl)cc12	36.8*	?	81.5*	-54.4%	·
O=C(O)CSc1nnc(-c2ccc(Cl)cc2)n1-c1ccccc1	0.8	37.0%	-15.4	23.0%	9.28µM*
COc1ccc(NC(=O)c2sc(SC)nc2N)cc1	39.0*	·	47.8	-9.7%	81.1%
COc1cccc(NC(=O)CN(C)C(=O)c2cn(-c3ccccc3)nc2-c2cccnc2)c1	·	11.7µM*	·	·	?
O=C(Cn1nc(-c2ccccc2)c2ccccc2c1=O)Nc1ccccn1	45.9*	10.5%	80.4	-31.7%	·
CCN(CC)CCC(c1ccc(N(C)C)cc1)c1c(O)cc(OC)cc1OC (centres undefined)	-5.5	1.17µM*	-7.5	?	1.47µM*
Cc1onc(-c2ccc3c(c2)OCO3)c1-c1ccc2[nH]ccc2c1	2.8	-26.1%	22.1*	-88.5%	?
O=C(Nc1ccccc1)N(Cc1ccc(Cl)cc1)CC(O)C(F)(F)F (centres undefined)	0.2	14.7µM*	9.3	-9.5%	5.5%
CCOC(=O)c1ccc(C(=O)NNC(=O)C2C3C=CC(C3)C2C(=O)O)cc1 (centres undefined)	-2.3	-5.8%	15.5	9.1%	-16.5%
CC1(C)NC(=O)N(CC(O)CN2CCCCC2)C1=O (centres undefined)	-2.2	8.2%	-4.2	-2.2%	·
O=C(Nc1ccccc1)c1nsnc1C(=O)Nc1ccccc1	7.0	16.4%[5.75 µM]	-1.8	·	18.8%
O=C(COc1cccc2cccnc12)Nc1cccc(S(=O)(=O)N2CCCC2)c1	·	10.4µM*	·	·	?
